# Target: DSPP
# Assay: pooled miR-30 sensor sort-seq; sequence = guide strand
# Details: shRNA
row,Sequence,sensor-assay potency score (higher = more potent)
1,TTGCTGTCACTGCTGTCGCTGC,-0.804
2,TTGTCTGTACTGTTATTGCTTC,-0.739
3,TTGGACAACAGCGACATCCTCA,0.0891
4,TTTCTGAATTAGCATCATCATT,-1.5
5,TATGTTGACAACCTCTCCTTGT,0.37
6,TTTTTCGACATGTCTCTCCAGT,-0.00978
7,TTATTAGTGTCTGATGTGCTAT,-0.602

# Target: DTNBP1
# Assay: as above
# Details: shRNA
row,Sequence,sensor-assay potency score (higher = more potent)
1,TCTAGTTCAGCTTTGAAGGTTT,0.0978
2,TAAGTCTTCCAGATGCAGCAGG,-0.317
3,TTTGCTTCTCTTGACTTGTCAC,0.23
4,TTCCTCAAAAAACTTCTGCCGC,-0.552
5,TATTTTTCTTGTAATTCTCCAG,-0.412
6,TTTTCTTGTAATTCTCCAGTTG,-0.365
7,TGACTTGTCACTTAAAGTCTTC,-0.418
8,TCATCGGACTGAACAACGGGGG,-0.232
9,ATTTTTCTTGTAATTCTCCAGT,-0.545
10,TAAAACAACCTGGCTTTCCAGG,-0.923
11,TCACTTAAAGTCTTCAGCCCGG,-0.801
12,TTTCTTGTAATTCTCCAGTTGC,-0.554

# Target: DTX1
# Assay: as above
# Details: shRNA
row,Sequence,sensor-assay potency score (higher = more potent)
1,TCTTCGAACCACATCCTCGGGA,-0.159
2,TATCTTCGAACCACATCCTCGG,0.116
3,TAGATGAGGTAGCAGAAGCCTA,-1.12
4,TGTCTCTTCTCTTCCAGCCTGG,0.154
5,TTGAAGTAGATGAGGTAGCAGA,-0.853
6,TGAGGTTGGATCCAAACTCGGT,-0.565
7,TTCATCTGCGACATGCTGTTGA,0.174
8,TATTTCTCCACCCACAGTGGGA,-0.561
9,TGTCTAGGTAGCTAGCGTCCGG,-0.967
10,TTGACCAGCAGGCACTGCTGGC,-1.17
11,TCTAGGTAGCTAGCGTCCGGGT,-1.53
12,TTCTTTTGTAGAACTGCTCAGT,-0.299
13,TTGTTGGGTAGATAGCAGTGGC,-0.92
14,TTGCGGTGAACTTCTTCCCGGG,-0.0133
15,TTGGTCTTGCGGCACACCCCGG,-0.985
16,TTCACCTTCTGCATGTATCTTC,0.43
17,TTTGAAAAGAGCAATCGCTGGC,0.224
18,TAGAACTGCTCAGTCATCTGGG,0.451
19,TGTATCTTCGAACCACATCCTC,-0.0113
20,TTTGTAGAACTGCTCAGTCATC,-1.13
21,TTTAAGGTGCTTCTTCTTGGTC,-0.486

# Reference: the OligoGym collection
